# VP16 counter: Gal4-VP16 reporter inhibition counter-screen; Drosophila S2 Gal4-VP16 UAS-luciferase, luminescence, 20 h; Potency, µM (titrated, usually from 53.6 µM), inactives show at the highest dose activity, negative = inhibition, most hits filed as inhibitors; hit rate 3.5% among 310,000; AID 2546;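 note: Gal4-VP16 expression switched on by copper sulfate through the metallothionein promoter; % is set by controls: 0 for no effect and ±100 for the full control effect; nearly all actives have a fitted effect of over 50% in size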
# MCF10A rerep: inducers of DNA re-replication in MCF 10A breast cells. MCF 10A DNA re-replication, Hoechst nuclear intensity, 48 h. Potency, µM (series often up to 46.1 µM), inactives show at the top dose activity, positive = re-replication, hits mostly activators. hit rate 2.9% among 350,000; note: % of control where 0% means no effect; nearly all actives have a fitted effect of over 50% in size
# RORg inh: ROR gamma (mouse) transcription inhibition | AID 2551 | P51450 | Potency, µM (highest dose often 53.6 µM), without a hit: top-dose activity change, negative = inhibition, hits mostly inhibitors | hit rate 5.4% among 310,000 | Drosophila S2 Gal4-RORgamma UAS-luciferase reporter, 20 h; note: % is set by controls: 0 for no effect and ±100 for the full control effect; nearly all actives have a fitted effect of over 60% in size
# Target sequence (P51450 whole entry, looked up, the tested form may be a part): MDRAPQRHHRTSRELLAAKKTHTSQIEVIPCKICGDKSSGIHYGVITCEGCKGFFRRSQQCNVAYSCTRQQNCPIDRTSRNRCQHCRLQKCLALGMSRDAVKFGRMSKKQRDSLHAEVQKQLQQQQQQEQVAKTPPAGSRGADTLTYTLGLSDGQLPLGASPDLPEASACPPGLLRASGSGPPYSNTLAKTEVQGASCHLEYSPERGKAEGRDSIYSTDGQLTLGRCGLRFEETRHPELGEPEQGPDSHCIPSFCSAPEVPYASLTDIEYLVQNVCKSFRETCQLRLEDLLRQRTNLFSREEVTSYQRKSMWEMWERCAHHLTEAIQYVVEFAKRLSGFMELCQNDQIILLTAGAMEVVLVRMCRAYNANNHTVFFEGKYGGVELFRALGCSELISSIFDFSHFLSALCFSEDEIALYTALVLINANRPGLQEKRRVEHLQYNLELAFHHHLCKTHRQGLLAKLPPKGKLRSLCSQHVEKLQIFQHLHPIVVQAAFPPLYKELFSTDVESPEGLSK
#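 Schneider cells (Drosophila), stable Gal4 DBD–ROR gamma + UAS-luc; 1 hr cmpd preincubation; Cu2+ induction 700 uM final; 20 hr ambient; luminescence.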
# ELG1 repair inh: ELG1-dependent DNA repair inhibition; AID 504467; hit rate 2.3% among 330,000; Potency, µM (highest dose often 46.1 µM), inactives show at the highest dose activity change, negative = inhibition, most hits filed as inhibitors; HEK293T ELG1-luciferase reporter, luminescence, 16 h; DNA damage induced by 5-fluorouridine; note: % is set by controls: 0 for no effect and ±100 for the full control effect; nearly all actives have a fitted effect of over 55% in size
#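 DMSO vehicle served as the neutral condition. Each well held 2,000 cells given 5-fluorouridine plus compound; after 16 hr at 37 °C/5% CO2, ONE-Glo was added and luciferase measured 30 min later.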
# SW480 rereplic: inducers of DNA re-replication in SW480 colon cancer cells; Potency, µM (doses to about 46.1 µM), without a hit: at the highest dose re-replication activation, usual class: activators; AID 624297; hit rate 1.8% among 340,000; SW480 DNA re-replication, Hoechst DNA content imaging, 48 h; note: % of control where 0% means no effect; nearly all actives have a fitted effect of over 55% in size
#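 Treated cells incubate 48 hr (37 C, 5% CO2), are stained 40 min with Hoechst, and nuclear fluorescence is enumerated; a rise in nuclei with high DNA signal marks re-replication.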
# Numbers without * were called inactive; ? = inconclusive; nt = no result shown; [ ] = remark or other dose. A selection: hits, their analogues and other compounds. The true share with any hit is near 10%. Calls come from the whole dose curve; as a rule, active = well fitted curve in the direction sought with a large enough effect; inconclusive = small, poorly fitted or top-dose-only effect, or another doubt; inactive = no such curve, though single readings can be large; an effect the other way counts as inactive or inconclusive. Potency is the fitted concentration of half-maximal effect.
SMILES,VP16 counter,MCF10A rerep,RORg inh,ELG1 repair inh,SW480 rereplic
Cc1cc(-n2c(C)cc(C(=O)CSc3nc(N)cc(=O)[nH]3)c2C)no1,22µM*,0%,?,-2%,-22%
Cc1ccc2cc(C)c(SCC(=O)NCC3CCCO3)nc2c1 (stereo unspecified),-10%,?,-45%,-2%,4%
Cn1cnc(C(=O)NC2CCN(C(=O)OC(C)(C)C)CC2)c1C(=O)NC1CCN(C(=O)OC(C)(C)C)CC1,nt,?,nt,10µM*,-9%
O=C(COc1cc2oc(=O)c3c(c2cc1Cl)CCC3)NCC(O)c1ccccc1 (stereo unspecified),1%,-12%,-2%,4%,13%
CCOC(=O)c1ccc(N2C=C(C(=O)OC)C(c3ccc(OC)c(O)c3)C(C(=O)OC)=C2)cc1,-11%,11%,12%,?,?
Cc1ccc(NC(=O)c2cc(S(=O)(=O)N3CCCC3)c[nH]2)c(C)c1,-7%,-1%,1%,-12%,-1%
Cc1ccc(S(=O)(=O)Nc2ccc3ccccc3c2[N+](=O)[O-])cc1,nt,18µM*,nt,nt,-4%
CC1=[N+](C)N(c2ccccc2)C(=O)C1N=Cc1ccc(Cl)cc1 (stereo unspecified),-3%,?,0%,16%,-3%
CC(C)C(=O)NC(=S)Nc1ccccc1N1CCN(C(=O)c2ccc(Cl)cc2)CC1,5µM*,2%,5.6µM*,?,?
COc1ccc(C2CC(c3ccccc3)=NN2C(=O)COC(=O)C2(C)CC2(Cl)Cl)cc1 (stereo unspecified),-11%,7%,8%,?,8%
O=C(Nc1ccc(N2CCOCC2)cc1)c1cnccn1,7.9µM*,-5%,5µM*,?,3%
COc1cccc(/C=C/C(=O)NNC(=O)c2ccccc2)c1OC,nt,0%,nt,?,-6%
NCCCCCCC(O)(P(=O)(O)O)P(=O)(O)O,-6%,nt,0%,nt,nt
COc1ccccc1NS(=O)(=O)c1ccc2ccccc2c1,-4%,1%,?,-12%,0%
O=C(CCNC(=O)c1ccc([N+](=O)[O-])cc1)Nc1ccc(Cl)c(S(=O)(=O)N2CCOCC2)c1,nt,-9%,nt,18µM*,-4%
C=C1C[C@]23CC[C@H]4C(CO)(CO)C[C@@H](O)C[C@@]4(C)[C@@H]2CC[C@H]1C3,?,nt,27%,nt,nt
CC(C)C(C(=O)Nc1nccs1)N1C(=O)c2ccccc2C1=O (stereo unspecified),-3%,-2%,-10%,-2%,?
COc1ccccc1CN(Cc1nc2ccccc2c(=O)[nH]1)C(=O)Nc1ccccc1C,?,?,10µM*,?,10%
COc1ccc(OC)c(-c2cc(C(=O)Nc3c(C)nn(Cc4ccccc4Cl)c3C)no2)c1,-6%,15%,?,0%,11%
Cc1ccc2nc(-c3ccc(NC(=O)COCC(=O)O)cc3)sc2c1,-17%,?,-17%,?,?
Cn1c(Cc2ccccc2)nnc1SCC(=O)N1CCN(c2ccccc2)CC1,-6%,?,-5%,?,11%
O=[N+]([O-])c1ccc(N(CC2CO2)S(=O)(=O)c2ccccc2)cc1 (stereo unspecified),14%,10%,-18%,?,-6%
N/C(Cc1ccc(Cl)cc1Cl)=N\OC(=O)c1ccccc1,-2%,0%,13µM*,-12%,7%
CN1c2ccsc2C(O)=C(C(=S)Nc2ccccc2)S1(=O)=O,?,-4%,10µM*,-4%,-2%
C=CCN1C(=O)C(CC(=O)O)SC1=Nc1ccc(C)cc1 (stereo unspecified),-2%,2.6µM*,-12%,1%,-19%
SMILES,VP16 counter,MCF10A rerep,RORg inh,ELG1 repair inh,SW480 rereplic
CCc1cccc(C)c1NC(=O)CN1C(=O)NC(Cc2ccccc2)C1=O (stereo unspecified),-2%,-4%,7%,-25%,-2%
COc1ccc(CC(=O)N/N=C\c2cc(Br)c(O)c(Br)c2)cc1,-14%,3%,18%,-9%,22%
COC(=O)c1c(NC(=O)/C=C/C(=O)O)sc(Cc2ccccc2)c1C,-1%,15µM*,-3%[10 µM],-9%,?
CC1CC(=O)N(CC(=O)NC2CCCCC2)c2ccccc2S1 (stereo unspecified),5%,3%,-12%,1%,10%
CC(=O)NC(c1ccc(C(C)C)cc1)c1c(O)ccc2ccccc12 (stereo unspecified),nt,18µM*,nt,nt,?
COc1ccc(C=C2C=C(C(C)(C)C)C(=O)C(C(C)(C)C)=C2)cc1OC,4.5µM*,21µM*,7.1µM*,?,?
O=C(N[C@@H]1C/C=C\C[C@@H](CC(=O)N(CCO)Cc2ccccc2)C(=O)NC[C@H](c2ccccc2)OC1=O)OCC1c2ccccc2-c2ccccc21,nt,?,nt,15µM*,?
CCSc1nnc(N2C(=O)c3ccc(C(=O)c4ccc(C(=O)O)cc4)cc3C2=O)s1,-3%,?,0%,5%,6%
NC(=S)N/N=C/c1c(O)ccc2ccccc12,4µM*,?,1.1µM*,13µM*,?
Cc1ccc(CN2CCN(/N=C/c3cccn3C)CC2)c(C)c1,22%,4%,-22%,?,10%
COc1ccc(C2/C=C\CN(C(=O)OCc3ccccc3)CC(=O)N2Cc2ccc(F)cc2)cc1 (stereo unspecified),-5%,2%,1%,-9%,-15%
O=C(CSc1nnnn1-c1ccc2c(c1)OCCO2)Nc1nc2c(s1)CCCC2,-6%,2%,?,21µM*,-15%
O=C(O)c1ccccc1SCC(=O)N1CCc2ccccc21,?,16µM*,-23%,?,27%
S=C(Nc1ccc(Cl)cc1)NC1CCN(Cc2ccccc2)CC1,?,22%,18µM*,-6%,?
COC(=O)c1cc2sc(Cl)cc2n1CC(=O)Nc1ccc(OC)c(OC)c1OC,-2%,26µM*,?,?,18%
COc1cc(CNc2ccc(C)c(C)c2)cc(OC)c1OC,1%,16µM*,-8%,?,8.2µM*
CCN(CC(=O)Nc1cc(Cl)ccc1C)C(=O)Cc1sc(C)nc1-c1ccc(F)cc1,nt,1%,nt,0%,?
CCCc1cc(=O)[nH]c(SCC(=O)N2CCOCC2)n1,8%,7%,-14%,-2%,?
CCOC(=O)N1C(=O)[C@@](c2ccc(Cl)cc2)(C(C)C)N1C(=O)OCC,?,21µM*,?,?,?
CN(CC(=O)Nc1ccc(Cl)cc1)C(=O)CCc1nc2sc3c(c2c(=O)[nH]1)CCCC3,nt,18µM*,nt,19%,?
O=S(=O)(NCc1ccc(F)cc1)c1ccccc1Br,nt,3%,nt,5%,-2%
CS(=O)(=O)CCCCN=C=S,-16%,nt,13µM*,nt,nt
CCOC(=O)c1ccc(NC(=O)CSc2nnc(CC)o2)cc1,7%,1%,0%,8%,9%

# Screening results (PubChem BioAssay)
